The values that follow come from PubChem BioAssay (NCATS).

Values joined by “and” are separate entries in the source; they are usually repeats but may differ in a detail not shown here. Identical values can stand only once. Results filed as inconclusive are left out. A number with no mark means an inactive call. Calls come from the whole dose curve; as a rule, active = well fitted activation curve with a large enough effect; inconclusive = small, poorly fitted or top-dose-only effect; inactive = flat fitted curve, though single readings scatter.

This experiment can be described thus: qHTS assay for environmental chemicals that activate the Aryl hydrocarbon Receptor (AhR) signaling pathway (AID 651777). Note: % of control where 0% means no effect; nearly all actives have a fitted effect of over 15% in size. To be noted: 1A2-DRE human hepatoma cells, luciferase, 24 h; activation: hits give high values. An excerpt: National Center for Advancing Translational Sciences [NCATS]
NIH Chemical Genomics Center [NCGC]
U.S. Environmental Protection Agency [EPA]
National Institutes of Environmental Health Sciences [NIEHS]
National Toxicology Program [NTP]
The Aryl hydrocarbon Receptor (AhR) plays a critical role in the development of cancer or neoplasm and its formation is most likely due to genetic mutations and the influence of environment. Exposure to environmental pollutants such as polycyclic aromatic hydrocarbons (PAH), their halogenated derivatives and heterocyclic amines causes the induction of phase I and II enzymes. The transcriptional activation of CYP1A2 is directly regulated by AhR.
A cell based assay (1A2-DRE cells, developed by Puracyp, Inc., CA) was used to assess the activation of AhR. Human hepatoma cells were stably transfected with the dioxin response element (DRE) and CYP1A2 promoter fused to a luciferase gene. Increased luciferase activity can be used to identify the compounds that cause the induction of CYP1A2 and AhR activation.
1,200 cells in 5 uL/well were dispensed into white wall/solid bottom 1536-well plates using a Multidrop Combi (Thermo Scientific) dispenser. Following transfer of 23 nL compound or DMSO vehicle by a pin tool, the plates were incubated 24 hr at 37 C and 5% CO2. 5 ul One-Glo (Promega) was then added to each well and following 30 min incubation at room temperature, luciferase activity was quantified on a ViewLux CCD-based plate reader.
Consider `CN(C)CCCCCCN(C)C`, for which the activation is 1.69%.
The figure for `C=CC(=O)OCCOCCOCCOCCOC(=O)C=C` is 1.73% and 5.16%; for `O=[N+]([O-])c1cccc(Cl)c1Cl` it is 0.0517% and -0.399%; for `COC(=O)c1ccc(C=O)cc1` it is 1.65% and -0.822%.
On to `CC1(C)S[C@@H]2[C@H](NC(=O)COc3ccccc3)C(=O)N2[C@H]1C(=O)O`, for which the activation is -1.58%.
For `O=C(O)c1ccc(O)cc1O` the value was 0.974% and 0.552%.
For `C=C(C)C1CC=C(C)C(O)C1` (stereo not given) the value was -0.5%.
As to `COCC(=O)O`, the activation is -1.91% and 0.0528%.
As to `C=CCc1ccc(OC)c(OC)c1`, the activation was 0.456% and 0.0921%.
For `CCCCOCCO` the value was -1.94% and 0.578% and 2.45%; for `CC(=O)OC/C=C(\C)CCC=C(C)C`, 0.424% and -0.161%; for `CCC(C)c1ccccc1O` (stereo not given), -0.0817% and -0.418% and 0.519%.
The figure for `O[C@@H]([C@H](O)[C@@H](O)CBr)[C@@H](O)CBr` is 0.0467%; for `CC1=CC(C)(C)Nc2ccccc21` it is 1.47% and 1.06%; for `Cc1ccc([N+](=O)[O-])cc1N` it is 6.03% and 2.09%.
For `C=CC(C)(CCC=C(C)C)OC(C)=O` (stereo not given) the value was 3.8%.
In the case of `C[Si](C)(C)O[Si](C)(C)O[Si](C)(C)C`, the activation was -0.707%.
The figure for `OCCNCCO` is 1.33% and -0.956%; for `ClCCCl` it is 0.113% and 1.25% and 1.3%.
For `CC1(C)CC(N=C=O)CC(C)(CN=C=O)C1` (stereo not given), the activation was 2.53% and -0.0427%.
For `COC(=O)c1ccc(C)cc1` the value was -1.02% and 0.0239%.
The figure for `CCCCCCCCO` is -0.529% and -1.53% and 2.03%; for `C=Cc1ccccc1Cl` it is -0.0962%; for `Clc1cc(Cl)c(Cl)c(Cl)c1Cl` it is 0.277% and 2.12%.
The figure for `C=CCOC(=O)c1ccccc1C(=O)OCC=C` is -0.581% and 2.86%; for `CCCCCCCCCCCCCCC1CO1` (stereo not given) it is 0.108% and 0.658%.
Turning to `O=C(O)c1ccccc1C(c1ccc(O)cc1)c1ccc(O)cc1`, the activation is 2.69% and 0.36%.
For `O=C(O)CCCCCCCCC(=O)O` the value was -2.45%.
The figure for `O=NO` is -0.432% and -1.54%.
The figure for `CCO` is -1.26%; for `CCCN(CCC)C(=O)SCC` it is 0.446% and -0.849%; for `Cc1cccc(O)c1` it is 3.54% and 0.802%.
`CC(C)=CCCC(C)CCO` (stereo not given): the activation is -0.0827% and -0.667%.
For `O=C(O)c1ccccc1` the value was 2.1%; for `Nc1ccc(Cl)cc1Cl`, -1.04% and 0.693%; for `COc1c2ccoc2cc2oc(=O)ccc12`, 1.47%.
Consider `c1ccc2c(c1)c1cccc3ccc4cccc2c4c31`, for which the activation was 0.979% and 4.09%.
The figure for `CCCCC(CC)CN` (stereo not given) is 0.546% and 3.21%; for `C1OCOCO1` it is -0.144%.
For `C[C@H](CCC(=O)O)[C@H]1CC[C@H]2[C@@H]3CC[C@@H]4C[C@H](O)CC[C@]4(C)[C@H]3CC[C@]12C` the value was 1.31% and 0.102%.
